This is a sample that favours compounds with a hit; in the whole collection about 2.3% have one here.
M1 antag = blocks human M1 muscarinic receptor | P11229 | CHO-K1 hM1, Fluo-8 calcium fluorescence, ACh EC80 antagonist | inhibition, % at 3 µM | actives 1.3% (n = 360,000);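 active = percent inhibition above its own plate's cutoff, namely the mean of that plate's compound wells plus 3 SD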;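 note: peak over basal fluorescence ratio during 140 s after agonist addition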
Target sequence (P11229 whole entry, looked up): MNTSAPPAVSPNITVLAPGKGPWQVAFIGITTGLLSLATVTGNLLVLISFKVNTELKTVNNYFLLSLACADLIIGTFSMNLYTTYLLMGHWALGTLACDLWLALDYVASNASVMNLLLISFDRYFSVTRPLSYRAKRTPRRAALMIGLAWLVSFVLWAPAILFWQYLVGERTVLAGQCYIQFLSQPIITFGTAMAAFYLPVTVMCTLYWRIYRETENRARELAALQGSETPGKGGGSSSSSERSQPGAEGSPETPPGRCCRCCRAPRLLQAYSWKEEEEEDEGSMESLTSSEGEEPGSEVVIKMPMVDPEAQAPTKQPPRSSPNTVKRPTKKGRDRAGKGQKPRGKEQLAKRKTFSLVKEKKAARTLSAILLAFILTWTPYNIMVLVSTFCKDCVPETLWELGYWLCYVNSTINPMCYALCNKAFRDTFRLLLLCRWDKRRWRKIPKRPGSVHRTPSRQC
CHO-K1 Ca PAM = counter-screen for M1 PAMs: effect in parental CHO-K1 cells | ATP EC20, Fluo-8 calcium fluorescence; 0% at ATP EC20, 100% at ATP max | AID 602247 | actives 0.02% (n = 360,000) | activation, % at 3 µM;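 active = activation above the run cutoff, the mean activation of all test compounds plus 3 SD, cut at about 40% in these data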;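 note: peak over basal fluorescence ratio in a 140 s read after ATP addition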
CHO-K1 Ca antag = counter-screen for M1 antagonists: effect in parental CHO-K1 cells. ATP-induced calcium, Fluo-8 fluorescence. inhibition, % at 3 µM. actives 0.6% (n = 360,000). AID 602250;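 active = inhibition above a per-plate cutoff, the plate's mean sample inhibition plus 3 SD, cut at about 24% in these data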
M1 PAM = potentiates human M1 receptor response to acetylcholine; P11229; CHO-K1 hM1, Fluo-8 calcium fluorescence, ACh EC20; 0% = ACh EC20, 100% = maximal ACh; activation, % at 3 µM; actives 0.088% (n = 360,000); AID 588819; in the data active = activation above about 19%, passing the limit was not always enough
M1 ag parental = M1 agonist counterscreen hit in parental CHO-K1 cells; activation, % at 3 µM; actives 0.48% (n = 360,000); Fluo-8 calcium fluorescence; scaled to maximal ATP response, vehicle zero; AID 602248; in the data active = activation above about 15%;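 note: untransfected CHO-K1 host cells lacking M1 receptor as counterscreen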
CHRM1 agonist = agonists of human M1 muscarinic receptor; actives 0.33% (n = 360,000); activation, % at 3 µM; CHO-K1 hM1, Fluo-8 calcium fluorescence, agonist mode; 0% DMSO, 100% acetylcholine EC100; P11229;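 active = activation above the run's mean compound activation plus 3 SD, cut at about 16% in these data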;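 note: peak over basal fluorescence ratio within a 140 s kinetic read after compound addition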
Hits are given with their value; – = inactive; · = not tested or not shown.

SMILES	M1 antag	CHO-K1 Ca PAM	CHO-K1 Ca antag	M1 PAM	M1 ag parental	CHRM1 agonist
CN(C)S(=O)(=O)c1ccc(NC=O)cc1	–	–	–	–	–	–
CC(=O)Oc1ccc(C(=O)Nc2cccc(-c3nnc(-c4ccco4)o3)c2)cc1	–	–	–	–	23.7	–
CCN(CC)C(=O)c1cccc(-c2csc(C(C)(O)c3ccc(OC)cc3)n2)c1 (stereo not drawn)	46	–	–	–	–	–
CC(OC(=O)Cc1c[nH]c2ccccc12)C(=O)Nc1ccccc1[N+](=O)[O-] (stereo not drawn)	–	–	–	–	–	–
O=C(Cc1ccccc1F)Nc1nc(-c2ccc(F)c(F)c2)cs1	–	–	–	–	–	–
Cc1ccc(-n2nnnc2Sc2ccc(S(=O)(=O)NCCN(C)C)cc2[N+](=O)[O-])cc1	86.4	–	–	–	–	–
COc1cccc(CN(C)C(=O)C(CCSC)NS(=O)(=O)c2ccc3c(c2)OCCO3)c1OC (stereo not drawn)	30	–	–	–	–	–
CCOc1ccc(S(=O)(=O)n2cc(F)c(=O)[nH]c2=O)cc1	–	–	23.8	–	–	–
O=C(C[n+]1ccccc1)c1ccc(-c2ccccc2)cc1	40	–	–	–	–	–
Cn1c2ccccc2c2cc(C(=O)N3CCN(CCO)CC3)sc21	–	–	24.2	–	–	–
CC(C)C(O)(CC#CCN1CCCC1)c1ccccc1 (stereo not drawn)	99	–	–	–	–	–
CN(C)CCNc1ccc(Cl)cc1[N+](=O)[O-]	34.7	–	–	–	–	–
O=C(COC(=O)c1ccc(S(=O)(=O)N2CCCC2)cc1)NCc1cccs1	–	–	–	–	–	–
CCCCC1Cc2[nH][nH]c(=O)c2C(c2ccc(F)cc2)O1 (stereo not drawn)	·	–	–	·	–	·
CCc1nn(CC(=O)NCCCN(C)C2CCCCC2)c(=O)c2cc3occc3n12	–	–	–	–	–	–
COc1ccc(CNC(=O)c2cccc3c(-c4cccnc4)coc23)cc1OC	34	–	28	–	15	–
COC(=O)c1ccc(NC(=O)C2CC3CCC2C3)cc1 (stereo not drawn)	–	–	–	–	–	–
O=S(=O)(c1ccc(Cl)cc1)N1CCNCC1	–	–	–	–	–	–
CC(C)CCN1C(=O)C2(OCCCO2)c2cc(Cl)ccc21	–	–	–	–	–	–
CCn1c(SCC(=O)Nc2ccccc2)nnc1-c1cccs1	–	–	–	–	–	–
CC(=O)NC(c1ccc(F)c(F)c1)c1nc(-c2ccccc2)cs1 (stereo not drawn)	–	–	–	–	–	–
O=C(NCc1ccco1)c1ccc(CN2CCOCC2)cc1	–	–	24	–	–	–
COc1ccc(NC(=O)[C@@H]2[C@@H]3C(=O)N(C4CCCCC4)C(=O)[C@@H]3C3c4ccccc4C=CN32)cc1 (stereo partly drawn)	25	–	–	–	–	65
Cc1ccccc1NC(=O)N1CCCC(c2nc(-c3ccc(F)cc3)no2)C1 (stereo not drawn)	–	–	–	–	–	–
Cc1c(Cl)cccc1NC(=S)N(CCCN1CCOCC1)Cc1ccco1	48	–	–	–	–	–
SMILES	M1 antag	CHO-K1 Ca PAM	CHO-K1 Ca antag	M1 PAM	M1 ag parental	CHRM1 agonist
O=C(COc1ccc(C(=O)c2ccccc2)cc1)Nc1cccnc1	–	–	–	–	19	–
CN(c1ccc(Cl)cc1)c1cc2c(c3c1ccn3C)C1CCC2C1 (stereo not drawn)	–	–	–	–	–	–
C=CCc1ccc(OCCCCCN2CCOCC2)c(OC)c1	46.3	–	–	–	–	–
O=[N+]([O-])c1ccc(N2CCN(C(=S)NCc3ccc(Cl)cc3)CC2)cc1	37.2	–	–	–	–	–
O=C1CCCC2=C1C1c3ccccc3C(=O)N1c1ccc(C(=O)c3ccccc3)cc1N2 (stereo not drawn)	–	–	24.2	–	–	–
Cc1ccc(NC(=S)NC2CCSc3ccccc32)cc1 (stereo not drawn)	79	–	–	–	–	–
O=C(CN1CCN(S(=O)(=O)c2ccc(Cl)cc2)CC1)N1CCCC1	–	–	–	–	–	–
O=C(NC(=S)NCc1cccnc1)c1cc(Br)ccc1Cl	–	–	–	–	–	–
CNC(=O)c1ccc(NC(=O)C2CCN(S(=O)(=O)c3cccc(C(F)(F)F)c3)CC2)cc1	30	–	–	–	–	–
O=[N+]([O-])c1cc(S(=O)(=O)NCCCN2CCOCC2)ccc1Cl	–	–	–	–	–	–
O=C(NCCCN1CCCC1=O)C1CCC(CNS(=O)(=O)c2ccc(Cl)cc2)CC1 (stereo not drawn)	–	–	–	–	–	–
CCN1CCN(CCCNC(=O)c2ccc3c(c2)NC(=O)c2ccccc2S3)CC1	–	–	–	–	–	–
CC(=O)N1CCN(CC(=O)Nc2cc(S(=O)(=O)N3CCOCC3)ccc2C)CC1	–	–	–	–	–	–
Cc1cc(C(=O)NCc2ccc3c(c2)OCO3)ccc1[N+](=O)[O-]	–	–	–	–	23	–
CCN1CCN(c2ccc(NC(=O)c3cccc(F)c3)cc2Cl)CC1	53.8	–	–	–	–	–
O=C1CN(C(=O)c2ccccc2)C(c2ccccc2)c2cc(F)ccc2N1 (stereo not drawn)	–	–	–	–	–	–
O=C(CSc1nnc2n1CCCN2)c1ccc(Cl)cc1	–	–	–	–	–	–
COc1ccc(NS(=O)(=O)c2cccc(C(=O)NCC(c3ccc(OC)cc3)N3CCCC3)c2)cc1 (stereo not drawn)	–	–	–	–	–	–
COc1ccc(CCn2c(C)cc(C(=O)CSc3nnnn3-c3ccccc3)c2C)cc1	–	–	24	–	–	–
Cc1ccc(/C=C(\C#N)C(=O)Nc2ccccn2)o1	–	–	–	–	–	–
Cc1cc2oc(C(=O)NCc3ccccc3)cc(=O)c2cc1C	81	–	–	–	–	–
Cc1c(P(=S)(c2ccccc2)c2ccccc2)[n+]2ccccc2n1C/C=C/c1ccccc1	56	–	–	–	–	–
CC(C)Cc1nnc(NC(=O)CCC(=O)N2CCN(c3ccc(F)cc3)CC2)s1	–	–	–	–	–	–
O=C(NNC(=O)c1cc(-c2cccnc2)nc2ccccc12)Nc1ccc(Cl)cc1	63	–	29	–	–	–
Cc1ccccc1CSc1nn2c(=O)c(C)nnc2s1	–	–	23.8	–	–	–
O=[N+]([O-])c1ccc(OCC(O)CN(C2CCCCC2)C2CCCCC2)cc1 (stereo not drawn)	–	–	–	–	–	–
CCOc1ccc(S(=O)(=O)Nc2ccccc2C(=O)N2CCOCC2)cc1	–	–	–	–	–	–
CC(=O)Oc1ccccc1Cn1c(C)c(C(=O)NCc2ccccc2C(F)(F)F)sc1=O	–	–	–	–	–	–

Screens from PubChem BioAssay.
